Screen size: about 5,500 compounds; about 2,000 (36%) were called active. Roughly 18% stayed inconclusive and do not appear here. No stated cut-off is given here; in the data, active means normalized growth mostly below about 0.91 (no sharp cut-off); inconclusive means no clear call, values can overlap the other calls; inactive means mostly above about 0.92. This is one part of the list.
Experiment: chemical genetic growth profiling, strain panel (AID 1159580);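 further: tested at 20 µM; growth read once vehicle control cultures reached saturation at 30 °C; 1 = growth at the plate median or of vehicle wells; lower values mean less growth of the strain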
Conditions: growth OD
[1] = S. cerevisiae deletion strains, locus YAL040C, strain CLN3, active compounds read low
[2] = S. cerevisiae deletion strains, locus YCL061C, strain MRC1 (second series), active compounds read low
[3] = S. cerevisiae deletion strains, locus YDR363W, strain ESC2, active compounds read low
[4] = S. cerevisiae deletion strains, locus YER002W, strain NOP16, active compounds read low
[5] = S. cerevisiae deletion strains, locus YGR078C, strain PAC10, active compounds read low
[6] = S. cerevisiae deletion strains, locus YJR075W, strain HOC1, active compounds read low
[7] = S. cerevisiae deletion strains, locus YMR307W, strain GAS1, active compounds read low
[8] = S. cerevisiae deletion strains, locus YNL128W, strain TEP1, active compounds read low
[9] = S. cerevisiae deletion strains, locus YNL153C, strain GIM3, active compounds read low
[10] = S. cerevisiae deletion strains, locus YNL175C, strain NOP13, active compounds read low
[11] = S. cerevisiae deletion strains, locus YNL197C, strain WHI3, active compounds read low
[12] = S. cerevisiae deletion strains, locus YNL224C, strain SQS1, active compounds read low
[13] = S. cerevisiae deletion strains, locus YOR083W, strain WHI5 (second series), active compounds read low
[14] = S. cerevisiae deletion strains, locus YPL241C, strain CIN2, active compounds read low
[15] = S. cerevisiae deletion strains, locus YMR263W, strain SAP30, active compounds read low

Measured: normalized growth

O=C(O)CNC(=O)C(CS)Cc1ccccc1 (stereo not given)
inactive: S. cerevisiae deletion strains, locus YAL013W, strain DEP1, active compounds read low 1.01 | [1] 1.05 | [2] 1 | [3] 1.01 | [4] 0.994 | [5] 1.01 | [6] 0.996 | [7] 1 | [8] 1.02 | [9] 1.07 | [10] 1.01 | [11] 0.967 | [12] 1 | S. cerevisiae deletion strains, locus YNL322C, strain KRE1, active compounds read low 0.995 | [13] 1.04 | S. cerevisiae deletion strains, locus YPL055C, strain LGE1, active compounds read low 1.01 | [14] 1.01

CC(=O)SC1CC2=CC(=O)CC[C@]2(C)C2CC[C@@]3(C)C(CC[C@@]34CCC(=O)O4)C12 (stereo not given in full)
inactive: [1] 0.996 | [2] 1 | S. cerevisiae deletion strains, locus YDR150W, strain NUM1, active compounds read low 1.01 | [3] 1 | [4] 0.982 | [5] 1.01 | S. cerevisiae deletion strains, locus YGR229C, strain SMI1, active compounds read low 1.01 | [6] 1.01 | [15] 0.99 | [7] 1.03 | [8] 0.986 | [10] 1.01 | [11] 0.999 | [12] 1 | [13] 1.01 | [14] 1.01

CC(=O)O[C@@H]1CC2C(C)(C)C(=O)[C@@H]3O[C@@H]3[C@]2(C)C2CC[C@]3(C)C(=CC(=O)O[C@H]3c3ccoc3)[C@@]21C (stereo not given in full)
inactive: S. cerevisiae deletion strains, locus YBR021W, strain FUR4, active compounds read low 0.995 | S. cerevisiae deletion strains, locus YBR229C, strain ROT2, active compounds read low 0.94 | S. cerevisiae deletion strains, locus YCL029C, strain bik1, active compounds read low 0.967 | S. cerevisiae deletion strains, locus YDL035C, strain GPR1, active compounds read low 0.958 | S. cerevisiae deletion strains, locus YDL074C, strain BRE1, active compounds read low 0.989 | S. cerevisiae deletion strains, locus YDL101C, strain DUN1, active compounds read low 0.994 | S. cerevisiae deletion strains, locus YDL134C, strain PPH21, active compounds read low 0.988 | S. cerevisiae deletion strains, locus YDL185W, strain tfp1, active compounds read low 0.964 | S. cerevisiae deletion strains, locus YDL192W, strain arf1, active compounds read low 0.976 | S. cerevisiae deletion strains, locus YDR101C, strain arx1, active compounds read low 0.975 | S. cerevisiae deletion strains, locus YDR162C, strain NBP2, active compounds read low 0.98 | S. cerevisiae deletion strains, locus YDR318W, strain mcm21, active compounds read low 0.995 | S. cerevisiae deletion strains, locus YDR388W, active compounds read low 0.999 | S. cerevisiae deletion strains, locus YDR502C, strain sam2, active compounds read low 1.01 | S. cerevisiae deletion strains, locus YEL061C, strain CIN8, active compounds read low 0.979 | S. cerevisiae deletion strains, locus YER110C, active compounds read low 0.975 | S. cerevisiae deletion strains, locus YER155C, strain BEM2, active compounds read low 0.998 | S. cerevisiae deletion strains, locus YER167W, strain BCK2, active compounds read low 0.981 | S. cerevisiae deletion strains, locus YGL078C, strain dbp3, active compounds read low 1.01 | S. cerevisiae deletion strains, locus YGL086W, strain mad1, active compounds read low 0.99 | S. cerevisiae deletion strains, locus YGL248W, strain PDE1, active compounds read low 1.01 | [5] 1.01 | S. cerevisiae deletion strains, locus YGR135W, strain pre9, active compounds read low 1.07 | S. cerevisiae deletion strains, locus YGR252W, strain gcn5, active compounds read low 0.997 | S. cerevisiae deletion strains, locus YHR030C, strain SLT2, active compounds read low 0.989 | S. cerevisiae deletion strains, locus YHR079C, strain IRE1 (second series), active compounds read low 0.985 | S. cerevisiae deletion strains, locus YHR094C, strain hxt1, active compounds read low 0.981 | S. cerevisiae deletion strains, locus YHR129C, strain ARP1, active compounds read low 0.988 | S. cerevisiae deletion strains, locus YHR200W, strain rpn10, active compounds read low 0.985 | S. cerevisiae deletion strains, locus YIL066C, strain RNR3, active compounds read low 0.948 | S. cerevisiae deletion strains, locus YIL073C, strain SPO22, active compounds read low 0.956 | S. cerevisiae deletion strains, locus YIL125W, strain kgd1, active compounds read low 0.987 | S. cerevisiae deletion strains, locus YIR030C, strain dcg1, active compounds read low 0.99 | S. cerevisiae deletion strains, locus YJL095W, strain BCK1, active compounds read low 1.04 | S. cerevisiae deletion strains, locus YJL134W, strain LCB3, active compounds read low 0.982 | S. cerevisiae deletion strains, locus YJL168C, strain set2, active compounds read low 0.996 | S. cerevisiae deletion strains, locus YJL187C, strain SWE1 (second series), active compounds read low 1.01 | S. cerevisiae deletion strains, locus YJR043C, strain POL32, active compounds read low 0.96 | [6] 1 | S. cerevisiae deletion strains, locus YKL009W, strain mrt4, active compounds read low 0.976 | S. cerevisiae deletion strains, locus YKL068W, active compounds read low 0.986 | S. cerevisiae deletion strains, locus YKL085W, strain MDH1 (second series), active compounds read low 0.996 | S. cerevisiae deletion strains, locus YKL085W, strain MDH1, active compounds read low 0.996 | S. cerevisiae deletion strains, locus YKR001C, strain vps1, active compounds read low 0.971 | S. cerevisiae deletion strains, locus YLR039C, strain RIC1, active compounds read low 0.99 | S. cerevisiae deletion strains, locus YLR058C, strain SHM2, active compounds read low 0.974 | S. cerevisiae deletion strains, locus YLR102C, strain apc9, active compounds read low 0.981 | S. cerevisiae deletion strains, locus YLR262C, strain YPT6, active compounds read low 0.963 | S. cerevisiae deletion strains, locus YLR268W, strain sec22, active compounds read low 0.948 | S. cerevisiae deletion strains, locus YLR330W, strain CHS5, active compounds read low 0.988 | S. cerevisiae deletion strains, locus YLR371W, strain rom2, active compounds read low 0.979 | S. cerevisiae deletion strains, locus YLR418C, strain cdc73, active compounds read low 0.993 | S. cerevisiae deletion strains, locus YML016C, strain PPZ1, active compounds read low 0.972 | S. cerevisiae deletion strains, locus YML032C, strain rad52, active compounds read low 0.962 | S. cerevisiae deletion strains, locus YML124C, strain tub3, active compounds read low 0.991 | S. cerevisiae deletion strains, locus YMR078C, strain ctf18, active compounds read low 0.993 | S. cerevisiae deletion strains, locus YMR223W, strain ubp8, active compounds read low 1 | [15] 1.01 | [7] 0.999 | S. cerevisiae deletion strains, locus YNL067W, strain RPL9B, active compounds read low 1.03 | [8] 0.948 | [9] 1.02 | S. cerevisiae deletion strains, locus YNL233W, strain BNI4, active compounds read low 1.03 | S. cerevisiae deletion strains, locus YNL250W, strain rad50, active compounds read low 1.01 | S. cerevisiae deletion strains, locus YNL271C, strain bni1, active compounds read low 0.999 | S. cerevisiae deletion strains, locus YNL298W, strain CLA4, active compounds read low 0.995 | S. cerevisiae deletion strains, locus YNL307C, strain MCK1, active compounds read low 0.987 | S. cerevisiae deletion strains, locus YNR052C, strain pop2, active compounds read low 1.04 | S. cerevisiae deletion strains, locus YOL012C, strain htz1 0.875 | S. cerevisiae deletion strains, locus YOL147C, strain pex11, active compounds read low 0.993 | S. cerevisiae deletion strains, locus YOR061W, strain CKA2, active compounds read low 0.936 | S. cerevisiae deletion strains, locus YOR069W, strain VPS5, active compounds read low 0.995 | S. cerevisiae deletion strains, locus YOR136W, strain idh2, active compounds read low 0.99 | S. cerevisiae deletion strains, locus YOR144C, strain elg1, active compounds read low 0.988 | S. cerevisiae deletion strains, locus YOR184W, strain ser1, active compounds read low 0.963 | S. cerevisiae deletion strains, locus YOR316C, strain cot1, active compounds read low 0.986 | S. cerevisiae deletion strains, locus YPR119W, strain clb2, active compounds read low 0.993 | S. cerevisiae deletion strains, locus YPR141C, strain kar3, active compounds read low 0.989 | S. cerevisiae deletion strains, locus YPR163C, strain tif3, active compounds read low 0.982 | S. cerevisiae deletion strains, locus YPR167C, strain met16, active compounds read low 0.999 | S. cerevisiae deletion strains, strain wtn01, active compounds read low 0.96 | S. cerevisiae strains, strain wild type, active compounds read low 0.973

— PubChem BioAssay AID1159580 (chemical genetic matrix, 2015)
